Our source for the growth values is PubChem BioAssay (NCI).

What all share (experiment): NCI-60 one-dose screen, 48 h (100 = growth as untreated, 0 = no growth, -100 = all killed)
In assay [1] the test system is SR leukemia. The settings on record: 10 µM unless noted.
Assay [2] concerns RPMI-8226 leukemia. The settings on record: 10 µM unless noted.
In assay [3] the test system is OVCAR-8 ovarian. The settings on record: 10 µM unless noted.
Assay [4] has as its system OVCAR-5 ovarian. Particulars: 10 µM unless noted.
Assay [5] concerns SK-OV-3 ovarian. Particulars: 10 µM unless noted.
In assay [6] the test system is OVCAR-3 ovarian. Particulars: 10 µM unless noted.
The test system of assay [7] is HS 578T breast. Particulars: 10 µM unless noted.
For assay [8], the system named is NCI/ADR-RES ovarian. Particulars: 10 µM unless noted.
The test system of assay [9] is T-47D breast. Particulars: 10 µM unless noted.
Assay [10] has as its system BT-549 breast. Particulars: 10 µM unless noted.
Assay [11] relates to MDA-MB-435 melanoma. Particulars: 10 µM unless noted.
The subject of assay [12] is SW-620 colon. Particulars: 10 µM unless noted.
Assay [13] deals with MCF7 breast. The settings on record: 10 µM unless noted.
The test system of assay [14] is HCT-116 colon. Particulars: 10 µM unless noted.
Assay [15] relates to HCC-2998 colon. Particulars: 10 µM unless noted.
The test system of assay [16] is KM12 colon. The settings on record: 10 µM unless noted.
Assay [17] concerns OVCAR-4 ovarian. Particulars: 10 µM.
The test system of assay [18] is IGROV1 ovarian. Particulars: 10 µM unless noted.

About 83,000 compounds went through this panel and 20% of them were active in at least one assay; those are over-represented in the sample as a whole.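 Assay: single dose, 48 h. Readout: percent growth (0 = no net growth; negative = cell death). Active: <10.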 Unmarked numbers belong to inactive results. The source made the active and inactive calls.

On to `CC1(C)CC[C@]23CC[C@]4(C)[C@H](CC[C@@H]5[C@@]6(C)C/C(=C/c7cccnc7)C(=O)C(C)(C)[C@@H]6CC[C@]54C)[C@H]2[C@H]1OC3=O`, for which the growth was 42.4% [100 µM] in assay [1]; 11.3% [100 µM] in [2]; 42.4% [100 µM] in [3]; 79.7% [100 µM] in assay [4]; 64.6% [100 µM] in assay [5]; 49.3% [100 µM] in [6]. Further, the growth was 54.6% [100 µM] in assay [7]; 50.1% [100 µM] in assay [8]; 23.5% [100 µM] in [9]; 31.7% [100 µM] in assay [10]; 36% [100 µM] in assay [11]; 32.9% [100 µM] in [12]. The growth in assay [13] was 21.7% [100 µM]; in [14] it was 15.6% [100 µM]; in assay [15], 49.9% [100 µM]; in [16], 33.4% [100 µM].
For the molecule `C[n+]1c(-c2ccccc2)c2cc(N)ccc2c2ccccc21`, the growth in assay [1] was 21.9%; in [2], 17.7%; in assay [3] it was 34%; in [17], 29.8%; in assay [18] it was 23.6%; in assay [6], 69.7%. The growth in assay [7] is 27.1%; in assay [8], 100%; in [9], 11.9%; in assay [10] it was 0.585% (active); in assay [11] it was 31.5%; in assay [12], 40.5%. Further, the growth in assay [13] is 13%; in [14] it was 30.4%; in [15], 40.5%; in assay [16], 19.1%.
Take `COc1ccc(/C=C/C=C\C(=O)c2ccc(-n3ccnc3)cc2)cc1`: the growth in [1] is 82.1%; in assay [2], 71.5%; in assay [3], 86.4%; in assay [4], 103%; in [5] it was 97%; in [6] it was 96.7%. Further, the growth in assay [7] is 91.1%; in [8], 104%; in assay [9] it was 58.1%; in assay [10] it was 50%; in assay [11], 92.8%; in assay [12], 98.4%. Moreover, the growth in assay [13] is 79.5%; in assay [14] it was -76.2% (active); in [15], 99.9%; in [16] it was 92.8%.
For the molecule `CCN(CC)c1ccc2cc(NC(=O)OCCNC(=O)CCNC(=O)[C@H](CC(C)C)NC(=O)C(C)(C)NC(=O)C(C)(C)NC(=O)[C@H](CC(C)C)NC(=O)CCNC(=O)C(C)(C)NC(=O)[C@H](CC(C)C)NC(=O)CCNC(=O)[C@@](C)(CC)NC(=O)[C@H](C)NC(=O)CCNC(=O)C(C)(C)NC(=O)[C@H](C)NC(=O)[C@@H]3CCCN3C(=O)[C@@](C)(CC)NC(=O)[C@H](Cc3ccccc3)NC(=O)C3CCCN3C(=O)C(C)(C)NC(=O)C3CCCN3C(=O)C(C)(C)NC(C)=O)c(=O)oc2c1` (stereo not given in full), the growth is -52.9% (active) in [1]; -60.4% (active) in [2]; -74.8% (active) in assay [3]; -94.9% (active) in [17]; -69.3% (active) in assay [18]; -100% (active) in assay [6]. Further, the growth in assay [7] was -60.1% (active); in assay [8], -93.5% (active); in assay [9] it was -71.4% (active); in [10] it was -93.3% (active); in [11], -76.2% (active); in assay [12] it was -77.4% (active). Besides, the growth in assay [13] is -88.2% (active); in assay [14], -91.2% (active); in assay [15], -94.2% (active); in [16], -98.5% (active).
Consider `COC(=O)c1c(C)[nH]c(/C=C2\N=C(c3ccc[nH]3)C=C2OC)c1C`, for which the growth in assay [1] is 4.93% (active); in [2], -16.1% (active); in assay [3], -7.15% (active); in assay [17] it was -67.2% (active); in [5], 48.4%; in assay [18], -8.84% (active). Moreover, the growth in assay [6] was -40.6% (active); in [7], -27.4% (active); in assay [8], 13.3%; in [10], 0.541% (active); in assay [11], -44.9% (active); in assay [12] it was 1.56% (active). Also, the results for the growth in assay [14], in assay [15] and in assay [16] were -75% (active), -40.9% (active) and -2.32% (active), respectively.
Turning to `O=C(N/N=C\c1cc(Cl)ccc1O)N/N=C/c1cc(Cl)ccc1O`, the growth was 35.4% in [1]; 29.4% in assay [2]; 43.4% in assay [3]; 75.6% in assay [4]; 73.7% in assay [5]; 49.1% in assay [18]. In addition, the growth in assay [7] was 34.6%; in [8], 16%; in assay [9] it was 49.6%; in [11], 47.7%; in assay [12], 42.3%; in assay [13], 46.2%. Also, the growth in assay [14] was 16%; in [15], 46.1%; in [16], 44.4%.
`N#C/C(C(=O)c1ccccc1)=C1/C(=O)Nc2ccccc21`: the growth was 112% in assay [1]; 112% in assay [2]; 97.2% in assay [3]; 85.3% in assay [5]; 86.1% in assay [18]; 108% in [6]. Also, the growth in [7] was 91.4%; in assay [8], 103%; in [9], 97.1%; in [10], 48.3%; in assay [11], 97.6%; in [12], 95.9%. For the same molecule, the growth was 89.1% in assay [13], -50.4% (active) in assay [14], 112% in assay [15] and 100% in [16].
`Cc1ccc(S(=O)(=O)n2cc(C(=O)C(=O)N3CCCCC3)c3ccccc32)cc1`: the growth in assay [1] was 57.6%; in assay [2], 45.9%; in assay [3], 91.9%; in assay [17], 49.9%; in assay [5], 92%; in assay [6], 77%. For the same molecule, the growth in assay [8] is 73.8%; in [9], 36.1%; in [10], 74.8%; in assay [11] it was 87.1%; in assay [12] it was 123%; in assay [13], 85.8%. Moreover, the growth in assay [14] was 65.6%; in assay [15], 82.3%; in assay [16], 87.6%.
